Screening data (PubChem)
OPRM1-OPRD1 inv: inverse agonists of human mu-delta opioid receptor heterodimerization; 340,000 tested, 0.21% active; inhibition, % at 9.3 µM; cell-based MOR-DOR heterodimer luminescence, inverse agonism; AID 504357; P35372+P41143; in the data active means inhibition above about 22%, passing the limit was not always enough;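 further: 0% = cells with DMSO and 100% = wells without cells with DMSO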
Target sequence (P35372 whole entry, looked up): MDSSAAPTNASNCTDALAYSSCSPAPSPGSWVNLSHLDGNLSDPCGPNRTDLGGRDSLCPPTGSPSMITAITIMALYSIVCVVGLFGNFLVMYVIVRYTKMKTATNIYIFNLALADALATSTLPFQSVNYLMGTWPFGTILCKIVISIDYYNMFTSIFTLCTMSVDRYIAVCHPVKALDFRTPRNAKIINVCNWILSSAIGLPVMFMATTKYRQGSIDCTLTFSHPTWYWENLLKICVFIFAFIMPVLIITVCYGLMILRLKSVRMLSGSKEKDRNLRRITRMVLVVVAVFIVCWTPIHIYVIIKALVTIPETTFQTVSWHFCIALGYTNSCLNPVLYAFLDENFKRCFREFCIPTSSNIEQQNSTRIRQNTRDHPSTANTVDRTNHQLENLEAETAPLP
Target sequence (P41143 whole entry, looked up): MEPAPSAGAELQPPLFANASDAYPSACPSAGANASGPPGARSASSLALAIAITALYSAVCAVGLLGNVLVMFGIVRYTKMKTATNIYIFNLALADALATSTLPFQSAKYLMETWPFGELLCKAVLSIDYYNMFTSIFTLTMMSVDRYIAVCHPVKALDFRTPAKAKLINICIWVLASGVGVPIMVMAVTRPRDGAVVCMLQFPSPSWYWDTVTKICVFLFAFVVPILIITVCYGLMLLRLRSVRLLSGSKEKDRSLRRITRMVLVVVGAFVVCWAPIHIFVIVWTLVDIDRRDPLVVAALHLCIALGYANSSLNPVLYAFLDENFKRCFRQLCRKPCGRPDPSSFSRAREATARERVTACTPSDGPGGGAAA
HTR5A inv ag: counter-screen for OPRM1-OPRD1 inverse agonists: human HTR5A inverse agonism; inhibition, % at 9.3 µM; P47898; 340,000 tested, 0.083% active; HTR5A cell line, luminescence; AID 504634; in the data active means inhibition mostly above about 23%, no sharp cut-off; inactive means mostly below about 18%;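 further: 0% = cells with DMSO and 100% = no-cell wells with DMSO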
HTR5A ag ctr: HTR5A agonism, opioid heterodimer counter-screen; HTR5A agonist assay, luminescence, cell-based; activation, % at 9.3 µM; 340,000 tested, 0.61% active; AID 504692; in the data active means activation mostly above about 9.5%, no sharp cut-off; inactive means mostly below about 7.6%;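 further: 0% = cells with vehicle only and 100% = reference agonist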
MOR-DOR ag: agonists of human mu-delta opioid receptor heterodimerization; P35372+P41143; cells, OPRM1-OPRD1 heterodimerization, luminescence; activation, % at 9.3 µM; 340,000 tested, 0.3% active; AID 504326; in the data active means activation above about 18%;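 further: 0% = vehicle-treated cells and 100% = reference agonist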
MOR-DOR inv conf: OPRM1-OPRD1 heterodimer inverse agonism, confirmation | shares compounds with OPRM1-OPRD1 inv | cells expressing OPRM1/OPRD1 heterodimer, luminescence | inhibition, % at 9.3 µM | 580 tested, 20% active | AID 504900; in the data active means inhibition above about 32%;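 further: 0% = cells with DMSO and 100% = wells lacking cells with DMSO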
HTR5A inv ctr2: inverse agonist of human HTR5A in OPRM1-OPRD1 counter-screen | shares compounds with OPRM1-OPRD1 inv | 580 tested, under 10 active | HTR5A-expressing cells, luminescence, inverse agonism | inhibition, % at 9.3 µM; call rule not given here;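 further: 0% = cells with DMSO and 100% = no-cell wells with DMSO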
Starred values were filed as active, the others as inactive; · = not tested or not shown. A selection: hits, their analogues and other compounds. The true share with any hit is near 1.1%.

SMILES | OPRM1-OPRD1 inv | HTR5A inv ag | HTR5A ag ctr | MOR-DOR ag | MOR-DOR inv conf | HTR5A inv ctr2
CCOc1ccc(NC(=O)C2CCC(CNc3c(N4CCCCC4)c(=O)c3=O)CC2)cc1 (stereo not given) | 12 | -3 | 1 | -2 | · | ·
CNS(=O)(=O)c1cccc(C(=O)OCC(=O)c2ccc(S(=O)(=O)N3CCCCC3)cc2)c1 | 53* | 13 | -5 | -10 | 24 | 18
Cc1ccc(C)c(N2CCN(C(=O)CCc3nc(-c4ccccc4Br)no3)CC2)c1 | 3 | -9 | 3 | -1 | · | ·
CC(=O)NC(=S)Nc1ccccc1C(=O)Nc1ccccc1 | 27* | -24 | -2 | -5 | 7 | -2
O=C(Nc1ncccn1)c1cc(-c2cccc(Br)c2)nc2ccccc12 | 12 | -5 | 2 | -3 | · | ·
COc1ccc(OC)c(NC(=S)N(CCc2c(C)[nH]c3ccccc23)Cc2cccs2)c1 | -14 | -19 | 7 | 3 | · | ·
COc1ccc(NC(=O)Nc2ccc3c(c2)C(=O)N([C@@H](C)CO)C[C@@H](C)[C@@H](CN(C)S(=O)(=O)c2cn(C)cn2)O3)cc1 | 6 | 2 | -1 | -1 | · | ·
O=C1C=C(O)c2cccc(O)c2C1=O | -9 | 3 | 2 | 2 | · | ·
Cc1ccc(S(=O)(=O)N2CCCCC2)cc1NC(=O)c1cc(=O)[nH]c2ccccc12 | 7 | -7 | 3 | -2 | · | ·
CC(C)(C)OC(=O)C[C@@H]1C/C=C\C[C@H](CC(=O)N(CCO)Cc2ccccc2)C(=O)NC[C@@H](c2ccccc2)OC1=O | 56* | 36 | -10 | -12 | -427 | -1
Cc1ccc(-c2cc3c(nn2)-c2ccccc2C3=O)cc1 | 99* | -3 | 1 | -19 | -25 | -5
CCCCNC(=S)NNC(=O)CCn1cc(C)cn1 | 11 | 20 | -2 | -2 | · | ·
CC(C(=O)OCC(=O)c1cccc([N+](=O)[O-])c1)N1C(=O)C2C3CCC(C3)C2C1=O (stereo not given) | 54* | 11 | -4 | -7 | 17 | 6
CCCc1c(C(=O)NNc2ccc(C)cc2)cnn1-c1ccccc1 | 39* | -1 | 2 | -8 | -3 | -16
CCNC(=S)NNC(=O)CSc1nc2ccccc2n1C | 38* | 7 | -3 | -8 | -15 | 17
CCC1Nc2ncnc(N3CCN(c4ccccc4)CC3)c2N(Cc2ccc(C)cc2)C1=O (stereo not given) | 50* | 36 | -16 | -11 | 36* | 56*
COc1ccc(S(=O)(=O)N2CCC(C(=O)Nc3ccccc3N3CCCCC3)CC2)cc1OC | -3 | 18 | 7 | 1 | · | ·
O=S(=O)(Nc1ccc(Br)cc1)c1cccc(NS(=O)(=O)c2cccs2)c1 | 11 | 3 | 0 | -3 | · | ·
O=C1NC(=S)S/C1=C\c1cc(Cl)cc(Cl)c1O | 35* | -2 | 0 | -7 | -59 | -13
COc1ccc(S(=O)(=O)NNc2nc(C)cc(C)n2)cc1[N+](=O)[O-] | 46* | 0 | 2 | -8 | 54* | 2
CCOc1ccc(C(=O)Nc2cccc(NC(=O)c3cccs3)c2)cc1[N+](=O)[O-] | -2 | -7 | -4 | 0 | · | ·
O=C(CN1CCOCC1)Nc1ncc(Cc2ccccc2Cl)s1 | 7 | 1 | 5 | -1 | · | ·
Cc1cccc(C(=O)NC2=NCCS2)c1 | -8 | 1 | 0 | 1 | · | ·
COc1ccccc1CNCC(=O)Nc1cc(S(=O)(=O)N2CCCCCC2)ccc1Cl | -12 | 9 | 5 | 2 | · | ·
O=C(/C=C/c1ccc(Cl)cc1)OCC(=O)c1ccc[nH]1 | -37 | 3 | -1 | 7 | · | ·
SMILES | OPRM1-OPRD1 inv | HTR5A inv ag | HTR5A ag ctr | MOR-DOR ag | MOR-DOR inv conf | HTR5A inv ctr2
Cc1ccc(C(=O)COC(=O)CCC(=O)Nc2cccc(Cl)c2)cc1[N+](=O)[O-] | 52* | 17 | -7 | -12 | 32* | 7
CC(=O)Nc1cccc(C(=O)OCC(=O)c2ccc(S(=O)(=O)N3CCCCC3)cc2)c1 | 47* | 18 | -7 | -9 | 49* | 15
CC(=O)N(/N=C1\Sc2ccccc2C1=O)c1ccccc1C | 51* | 35 | -16 | -10 | -200 | -6
O=C(CSc1nccc(-c2cccs2)n1)Nc1ccc(Cl)cc1 | 14 | -38 | 1 | -3 | · | ·
CCN1C(=O)/C(=C/C=C2/Sc3ccc4ccccc4c3N2CCO)SC1=S | 0 | -7 | 4 | 0 | · | ·
CCOc1cc(C2NC(=O)NC(c3ccccc3)=C2C(C)=O)ccc1OC(C)=O (stereo not given) | 2 | -2 | 1 | 0 | · | ·
O=C(C1=C(O)C(=O)N(CCN2CCOCC2)C1c1ccco1)c1cc2ccccc2o1 (stereo not given) | 34* | -4 | 1 | -6 | -102 | -40
Cc1ccc(C)c(NC(=O)CN(C)S(=O)(=O)c2cccc3cccnc23)c1 | 5 | -4 | 1 | -1 | · | ·
O=C(CNC(=O)c1ccco1)OCC(=O)c1ccc(Cl)cc1Cl | 44* | 12 | -4 | -8 | -20 | -21
